GFP derepression – epigenetic GFP locus derepression in mouse cells; mouse C127i GFP locus derepression, cytometry, 30 h; Potency, µM (titrated, usually from 46.1 µM), inactives show at the top dose GFP derepression (activation); 68,000 compounds, 0.09% hits; further: % of control where 0% means no effect
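Locus derepression in mouse mammary C127i cells whose integrated CMV-GFP reporter is normally silent; GFP expression after 30 h compound treatment was quantified by counting fluorescent cells.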
HBB splice mod – alters splicing of the hemoglobin beta chain | Potency, µM (highest dose often 46.1 µM), for inactives: at the highest dose activation, hits mostly activators | AID 925 | HBB splicing reporter cell assay, activation; EGFP reporter with mutant IVS2-654 intron; response scale: normalised to 500 nM splice-correcting PNA | 65,000 compounds, 0.06% hits; further: potency means the concentration at half of the fitted maximal effect; 0% is about no effect
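Compounds were applied for 2 days to HeLa EGFP-654 cells, 500/well in Optimem with 2% FCS. The reporter's EGFP is disrupted by mis-splicing of beta-globin intron IVS2-654. Readout: summed well GFP fluorescence from 488 nm laser scanning; reference was 500 nM antisense […] 654 PNA.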
Luciferase inh – firefly luciferase inhibition. Potency, µM (highest dose often 57.1 µM), inactives show at the top dose activity change, negative = inhibition, hits mostly inhibitors. purified firefly luciferase, luminescence, 8 min. P08659. 72,000 compounds, 2.2% hits; further: potency means the concentration at half of the fitted maximal effect; on the % scale 0 is the no-effect control and ±100 the full control effect; nearly all actives have a fitted effect of over 40% in size
Target sequence (P08659 whole entry, looked up): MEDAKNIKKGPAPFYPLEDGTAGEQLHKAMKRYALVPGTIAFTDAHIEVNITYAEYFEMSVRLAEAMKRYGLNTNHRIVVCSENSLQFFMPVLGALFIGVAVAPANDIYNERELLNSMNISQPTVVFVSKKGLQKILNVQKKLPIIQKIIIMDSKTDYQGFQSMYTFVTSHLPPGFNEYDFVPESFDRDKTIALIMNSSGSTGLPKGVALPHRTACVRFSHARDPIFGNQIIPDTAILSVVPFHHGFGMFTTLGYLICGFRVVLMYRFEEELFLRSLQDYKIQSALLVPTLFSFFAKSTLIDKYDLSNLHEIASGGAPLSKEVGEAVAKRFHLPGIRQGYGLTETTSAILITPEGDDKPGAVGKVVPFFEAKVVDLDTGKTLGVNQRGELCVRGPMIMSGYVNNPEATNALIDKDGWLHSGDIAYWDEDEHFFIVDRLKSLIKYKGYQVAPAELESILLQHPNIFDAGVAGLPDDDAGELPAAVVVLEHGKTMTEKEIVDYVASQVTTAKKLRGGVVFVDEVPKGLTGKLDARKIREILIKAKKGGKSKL
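Inhibition of light generation by firefly luciferase from ATP and luciferin was profiled with concentration-response curves per sample, ATP held at 10 uM within the enzyme's linear range. Plates were read by luminescence after an 8-minute ambient incubation.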
Ub-GFP proteasome – proteasome inhibitors stabilizing ubiquitin-GFP reporter; Potency, µM (top dose mostly 45.9 µM), for inactives: at the top dose activation (GFP accumulation), hits mostly activators; 67,000 tested, under 10 active; Ubiquitin-GFP reporter cells, proteasome inhibition, GFP fluorescence; response scale: untreated = 0%, 10 µM MG-132 = 100%; active means well fitted activation curve with a large enough effect, not every such curve was filed as active; inconclusive means small, poorly fitted or top-dose-only effect, or another doubt; inactive means no such curve, though single readings can be large or run the other way; further: potency means the concentration at half of the fitted maximal effect
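U2OS cells stably expressing ubiquitin(G76V)-GFP, seeded overnight in 0.5% FBS medium, were exposed to compounds (qHTS, 46 uM to 2.9 nM) for 4 hr at 37 °C. GFP-positive cells were counted by laser cytometry (488 ex/515 em), normalized between basal and 10 uM MG-132.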
PK Bst – alters activity of Bacillus stearothermophilus pyruvate kinase. AID 361. Potency, µM. purified pyruvate kinase, luminescence ATP production; ribose 5-phosphate activator present at AC10. 51,000 compounds, 1.2% hits; in the data active means potency below about 11 µM; inconclusive means mostly about 12 µM to 25 µM;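 the screen sought inhibitors and activators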;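 further: potency means the concentration at half of the fitted maximal effect; scaled between full activation by ribose 5 phosphate and full inhibition by luteolin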
* hit, by the source's call; i = inactive; ? = inconclusive; / = not tested or not shown; [ ] = remark or other dose. Shown are actives, neighbours in structure and some others; about 2.6% of the full set was active somewhere. Unless noted, the call rests on the fitted dose curve; in most records, active means well fitted curve in the direction sought with a large enough effect; inconclusive means small, poorly fitted or top-dose-only effect, or another doubt; inactive means no such curve, though single readings can be large; an effect the other way counts as inactive or inconclusive.

SMILES	GFP derepression	HBB splice mod	Luciferase inh	Ub-GFP proteasome	PK Bst
CC(C)c1ccc(NC(=O)c2csnn2)cc1	0%	-2%	5µM*	4%	i
CN(C)S(=O)(=O)c1cccc(-c2cn3ccccc3n2)c1	0%	0%[0.369 µM]	-17%	/	/
CC(C)C(=O)NC(c1ccco1)c1ccc2cccnc2c1O (centres undefined)	4µM*	-2%[9.22 µM]	1%	13%	/
COC(=O)[C@@]1(Cc2ccc(OC)cc2)[C@H]2c3cc(C(=O)N(C)C)n(Cc4cc(F)c(F)c(F)c4)c3C[C@H]2CN1C(=O)c1ccccc1	/	-1%	/	/	/
COCC(=O)Nc1ccc(N(C)C)cc1	0%	5%	-2%	-5%	>57
CCn1c(SCC(=O)Nc2ccccc2N2CCOCC2)nnc1-c1ccccc1	-2%	-2%	3%	3%	>57
Cc1ccc(S(=O)(=O)NCc2ccco2)cc1C	0%	-1%[9.22 µM]	0%	10%	/
COc1cccc(-c2ccc3ncnc(N4CCNCC4)c3c2)c1	-3%[9.22 µM]	-2%	2%[2.29 µM]	-3%	/
CCn1c(SCC(=O)c2c[nH]c3ccccc23)nnc1-c1cccs1	20µM*	?	0%	12%	>57
COc1ccc(/C=N\NC(=O)O)cc1	0%[9.22 µM]	4%[9.22 µM]	-8%[11.4 µM]	-1%[9.17 µM]	/
c1ccc2c(c1)Cc1cc3cc4c(cc3nc1-2)OCO4	/	1%	/	/	/
COCCn1c(=O)c(-c2ccc(OC)cc2)nc2cnc(Oc3ccc(OC)cc3)nc21	2%[9.22 µM]	3%	1%[11.4 µM]	-1%	/
COC(=O)/C=C\CCc1coc(/C=C\CNC(=O)OC)n1	/	2%[9.22 µM]	0%[11.4 µM]	/	/
O=C(c1ccco1)n1c(=S)nc2ccccn21	4%	1%[57.5 µM]	5µM*	1%	?
CN(Cc1cccc2ccccc12)Cc1cccc2ccccc12	-6%[9.22 µM]	-1%[9.22 µM]	2%[11.4 µM]	-1%[9.17 µM]	/
CCc1ccc(NC(=O)c2cccnc2)cc1	-1%	4%	-18%	0%	>57
CC1CCc2nc(NC(=O)C3CCCO3)sc2C1 (centres undefined)	3%	-1%	13µM*	-4%	i
c1ccc2c(-n3ccnc3)nc(-c3ccoc3)nc2c1	-1%[9.22 µM]	1%	0%[2.29 µM]	-2%	/
COc1cccc(Nc2ncc3nc(-c4cccs4)c(=O)n(CCC#N)c3n2)c1	?	6%	2%[11.4 µM]	6.3µM*	/
COc1cc(C(=O)N2CCN(C(=O)COc3ccc4ccccc4c3)CC2)cc(OC)c1OC	0%	-1%	7.9µM*	6%	/
Cc1noc(C)c1-c1nccc(-n2ccnc2)n1	-4%[9.22 µM]	-1%	-1%[2.29 µM]	-2%	/
Cc1cccc2cc3c(nc12)SC(=NCC1CCCO1)N(Cc1ccco1)C3 (centres undefined)	3.2µM*	0%[57.5 µM]	-5%	7%	>57
Cc1ccc2nc(/C(C#N)=N/O)[nH]c2c1	-5%	/	25µM*	-1%	/
C[C@@]12CC[C@@H]3[C@@H](CC[C@H]4C[C@@H](O)CC[C@]43C)[C@H]1CC[C@@H]2c1cc(C(F)(F)F)n[nH]1	2%[9.22 µM]	-1%[9.22 µM]	-1%[11.4 µM]	0%[9.17 µM]	/
c1ccc2c(c1)nc(Nc1ccc3c(c1)OCO3)c1nnnn12	0%	3%	?	4%	8.6*
SMILES	GFP derepression	HBB splice mod	Luciferase inh	Ub-GFP proteasome	PK Bst
O=C(Oc1ccc2ccccc2c1)c1ccco1	3%	3%	-20%	-5%	/
O=C(CSc1nnnn1-c1cccc2ccccc12)N1CCOCC1	3%	3%	-2%	1%	8*
CC(NC(=O)CC1Nc2ccccc2NC1=O)c1ccccc1 (centres undefined)	6%	0%	0%	-5%	>57
OCCN1CCN(c2nc(-c3ccccc3)nc3c2oc2ccccc23)CC1	2%	-2%[57.5 µM]	3%	-1%	6*
Cc1ccc(NCc2nc3ccccc3n2C)cc1	-3%	1%	13µM*	8%	?
N#Cc1nc(-c2ccc(OCc3ccccc3)cc2)oc1NCc1cccnc1	-1%	-3%[0.369 µM]	0%	2%	/
CC1(C)Cc2c(sc(NC(=O)c3ccc(Br)o3)c2C#N)CO1	-3%[20.6 µM]	/	10µM*	/	/
Cc1nnc(SCc2nnc(-c3ccc(Cl)cc3)o2)n1-c1ccccc1	0%	-2%	-1%	-6%	7.5*
N=c1cc(C2(O)CCCCC2)n2c(nc3ccccc32)s1	-2%	-1%	1µM*	3%	1.1*
Cc1cccc(C)c1Nc1nc2ccccc2o1	/	-1%	-2%	16%	/
CNc1ncnc2ccc(-c3ccccc3OC)cc12	5%[9.22 µM]	0%	1%[2.29 µM]	1%	/
Cc1ccc(C(=O)Nc2sc3c(c2C(=O)O)CCCCC3)o1	-2%	-1%[57.5 µM]	20µM*	4%	i
CCN(CC)C(=O)Oc1ccc2c(=O)c(-c3ccccc3)coc2c1	3%	5%	16µM*	-3%	/
CCOC(=O)C1=C(C)NC(C)=C(C(=O)OC)[C@@H]1c1cccc(Cl)c1Cl	-2%[20.6 µM]	-1%[20.6 µM]	0%[25.5 µM]	-5%[20.5 µM]	/
CC(C)Cc1cc(C(=O)Nc2ccc3c(c2)OCO3)no1	/	-1%	7.9µM*	27%	/
CCCn1c(NCc2cccc(OC)c2O)nc2ccccc21	0%	0%	-4%	-4%	>57
O=C(CSc1ncnc2sc3c(c12)CCCCC3)NCc1ccco1	3%	0%	-3%	6%	>57
COc1cc2nc(=S)n3[nH]c(CCn4nc(C)cc4C)nc3c2cc1OC	10µM*	-1%	-1%	-9%	>57
CNc1oc(-c2ccc(Cl)cc2)nc1C#N	0%[20.6 µM]	/	-2%[25.5 µM]	/	3.1*
Cc1nn(C(=O)c2ccc3c(c2)OCO3)c(N)c1-c1ccccc1	/	0%	2µM*	-9%	/
CCOC(=O)c1c(C)nc(-c2ccccc2)nc1NC(C)=O	0%	-6%	-2%	-8%	/
Clc1ccc(/C=C\c2nc(Cl)c(-c3ccc(Cl)cc3)c(Cl)n2)cc1	-1%[9.22 µM]	2%[9.22 µM]	5%[11.4 µM]	-7%[9.17 µM]	/
COc1cccc(CNc2ccc3c(c2)ncn3C(C)C)c1OC	/	-1%	13µM*	10%	/
CCOc1ccc2nc(NC(=O)COC)sc2c1	2%	-2%	20µM*	5%	i
COC(=O)Cc1cc(=O)[nH]c(Nc2nc3ccccc3o2)n1	0%	-1%[0.0738 µM]	16µM*	12%[9.17 µM]	/
SMILES	GFP derepression	HBB splice mod	Luciferase inh	Ub-GFP proteasome	PK Bst
C=CCn1c(C)cc(C(=O)COc2ncnc3sccc23)c1C	7%	0%[57.5 µM]	13µM*	0%	?
CCCc1ccc(-c2ccc(F)c(N)c2)nc1	-2%	0%[9.22 µM]	2µM*	-1%	/
Cc1cc(C)cc(Nc2ncc3c(n2)CCCC3=O)c1	2%	2%[1.84 µM]	13µM*	6%	/
COc1ccc(-c2ccc3c(n2)CCCN3C[C@H](O)CN2CCCc3nc(C)c(C)cc32)cc1	/	0%[9.22 µM]	0%[11.4 µM]	/	/
O=C(CSc1ncnc2sc3c(c12)CCCC3)c1ccco1	-2%	-2%	32µM*	4%	/
Cn1cccc1C(=O)N1CCC2(CCN(C(=O)Nc3cccc(F)c3)CC2)CC1	0%[9.22 µM]	-1%	1%[11.4 µM]	0%	/

Source: PubChem
